Reference: PubChem BioAssay (NCATS)
Records with an inconclusive call do not appear. A call without a number means that no potency is given here. Active and inactive are the calls of the source. Calls follow the shape of the dose curve; as a rule, active = well fitted inhibition curve with a large enough effect; inconclusive = small, poorly fitted or top-dose-only effect; inactive = flat fitted curve, though single readings scatter. Where a SMILES comes first, the peptide text is derived from it. [ ]: non-standard residue; d: D form. ξ: configuration not given here. ξPhe(βξ-Me) = CC(c1ccccc1)C(N)C(=O)O; PhLac = O=C(O)[CH](O)Cc1ccccc1; NMeV = CN[CH](C(=O)O)C(C)C; 2Abz = Nc1ccccc1C(=O)O; GABA = NCCCC(=O)O

assay: P-glycoprotein substrates identified in KB-8-5-11 adenocarcinoma cell line, qHTS therapeutic library screen (AID 1346987); settings: KB-8-5-11 (P-gp overexpressing) viability, CellTiter-Glo, 72 h; series mostly up to 44.5 µM; also: nearly all actives have a fitted effect of over 65% in size
Procedure, shortened: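 P-gp-mediated resistance screen: KB-8-5-11 cells treated 72 h with compounds in dose-response. CellTiter-Glo viability.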
Potency is read from the fitted curve at half-maximal effect.

Row | Structure (SMILES) | Potency | outcome
1 | CCC[C@@H]1C[C@@H](C(=O)N[C@@H]([C@H]2O[C@H](SC)[C@H](O)[C@@H](O)[C@@H]2O)[C@@H](C)O)N(C)C1 | inactive | 
2 | COc1cc(/C=C/C(=O)OC2CC(C)=C(C(=O)O)/C2=C/CO[C@@H]2O[C@H](CO)[C@@H](O)[C@H](O)[C@H]2O)ccc1O (stereo not given in full) | inactive | 
3 | CC1(C)O[C@@]2(C)CC[C@@H]1C[C@@H]2OC1OC(CO)C(O)C(O)C1O (stereo not given in full) | inactive | 
4 | CC(C)[C@@H](C)/C=C/[C@@H](C)[C@H]1CC[C@H]2C3=CC=C4C[C@@H](O)CC[C@]4(C)[C@H]3CC[C@]12C | inactive | 
5 | COc1cc(CCc2ccccc2)c(C(=O)O)c2c1CC(C(C)(C)O)O2 (stereo not given) | inactive | 
6 | Nc1ccn([C@@H]2C(F)=C(CO)[C@@H](O)[C@H]2O)c(=O)n1 | 10.3 µM (active) | 
7 | C[C@@H]1O[C@@H](O[C@@H]2[C@@H](O)[C@@H](O)[C@H](O[C@@H]3[C@@H](O)[C@@H](O[C@]4(CO)O[C@H](CO)[C@@H](O)[C@@H]4OC(=O)/C=C/c4ccc(O)cc4)O[C@H](CO)[C@H]3OC(=O)/C=C/c3ccc(O)cc3)O[C@H]2C)[C@H](O)[C@H](O)[C@H]1O |  | inactive [at 9.29 µM]
8 | CCC(C)/C=C(C)/C=C/C1=CC2=C(Cl)C(=O)C(C)(OC(C)=O)C(=O)C2=CN1CCCC(=O)O (stereo not given) | inactive | 
9 | Cc1c(-c2ccnn2C)cc(C(=O)NCc2ccc(S(C)(=O)=O)cn2)c(=O)n1-c1cccc(C(F)(F)F)c1 | inactive | 
10 | CC(C)c1ccc(CC(=O)N2CCC[C@@H](c3cccc(OC(C)(C)C(=O)O)c3)C2)cc1 | inactive | 
11 | CC1=C2CC3OC3(C)CCC3OC3(C)CC2OC1=O (stereo not given) | inactive | 
12 | O=C(O)c1cc(O[C@@H]2O[C@H](CO[C@@H]3OC[C@@H](O)[C@H](O)[C@H]3O)[C@@H](O)[C@H](O)[C@H]2O)c2ccccc2c1O | inactive | 
13 | CC1(C)OC(=O)C(OCC2CC2)=C1c1ccc(S(C)(=O)=O)cc1 | inactive | 
14 | C/C=C1/[C@H](O[C@@H]2O[C@H](CO)[C@@H](O)[C@H](O)[C@H]2O)OC=C(C(=O)OC)[C@H]1CC(=O)O[C@@H]1O[C@H](CO)[C@@H](O)[C@H](O)[C@H]1O | inactive | 
15 | O=C(O[C@H]1[C@@H]2C[C@@H]3OC[C@@](O)([C@H]2[C@H](O[C@@H]2O[C@H](CO)[C@@H](O)[C@H](O)[C@H]2O)O3)[C@@H]1O)c1ccccc1 | inactive | 
16 | O=C(c1ccc(C#Cc2cccc(F)c2)cn1)N1CC2CC2C1 (stereo not given) | inactive | 
17 | CCC(C)C(=O)O[C@@H]1[C@@H](O)[C@@H](O[C@H]2O[C@H](CO)[C@@H](O)[C@H](O)[C@H]2O)O[C@H](CO)[C@H]1O (stereo not given in full) | inactive | 
18 | O=C(/C=C/c1ccc(O)cc1)O[C@H]1[C@@H]2C=CO[C@@H](O[C@@H]3O[C@H](CO)[C@@H](O)[C@H](O)[C@H]3O)[C@@H]2[C@@]2(CO)O[C@@H]12 | inactive | 
19 | CC1(C)CCC(C)(C)c2cc([C@@H](O)C(=O)Nc3ccc(C(=O)O)cc3F)ccc21 | inactive | 
20 | CC1CCC2(C(=O)OC3OC(CO)C(O)C(O)C3O)CCC3(C(=O)O)C(=CCC4C5(C)CCC(OC6OC(C)C(O)C(O)C6O)C(C)(C)C5CCC43C)C2C1C (stereo not given) | inactive | 

Row | Structure (SMILES) | Potency | outcome
21 | OC[C@H]1O[C@@H](OC(CCCCc2ccc(O)cc2)CCc2ccc(O)cc2)[C@H](O[C@@H]2OC[C@](O)(CO)[C@H]2O)[C@@H](O)[C@@H]1O (stereo not given in full) | inactive | 
22 | COc1ccc(C(O[C@@H]2O[C@H](CO)[C@@H](O)[C@H](O)[C@H]2O)C(CO)Oc2ccc(/C=C/CO)cc2OC)cc1O (stereo not given in full) | inactive | 
23 | CCC(C)C1NC(=O)C2CCCN2C(=O)C(C(C)C)NC(=O)c2ccccc2NC(=O)C(Cc2ccc(O)cc2)NC(=O)C(C)NC(=O)C(C(C)O)NC1=O (stereo not given) (cyclo([2Abz]VPITAY); configuration not given here) | inactive | 
24 | C/C(=C\CCC(C(=O)O)C1CCC2(C)C3=C(CCC12C)C1(C)CCC(=O)C(C)(C)C1CC3)C(=O)O (stereo not given) | inactive | 
25 | COCCN(C)Cc1ccc2nc3sc(C(=O)N(C)C4CCCCC4)cn3c2c1 | inactive | 
26 | CC(C)CC1NC(=O)C(C(C)c2ccccc2)NC(=O)C(C(C)C)NC(=O)C(C)NC(=O)CCCNC(=O)C(Cc2c[nH]c3ccccc23)NC(=O)C(C)NC1=O (stereo not drawn) (cyclo([GABA]AV[ξPhe(βξ-Me)]LAW); configuration not given here) | inactive | 
27 | NCCOCCOCCNC(=O)Cc1ccc(Nc2nc(NCc3ccc(F)cc3)nc(NCC3CCCCC3)n2)cc1 | inactive | 
28 | CC1=C2C=C(CO)C(CO)CCC2(C)CCC1=O (stereo not given) | inactive | 
29 | CC(/C=C/[C@]1(O)[C@@]2(C)CO[C@@]1(C)C[C@@H](O)C2)=C\C(=O)O[C@@H]1O[C@H](CO)[C@@H](O)[C@H](O)[C@H]1O | inactive | 
30 | C=C1CCC2C(C)(COC3OC(COC(=O)CC(=O)O)C(O)C(O)C3O)CCCC2(C)C1CCC1=CCOC1=O (stereo not given) | inactive | 
31 | CC1CC(O)C2(C)C(C(=O)O)=CCCC2C1(C)CCc1ccoc1 (stereo not given) | inactive | 
32 | Cc1ccc(Sc2cncc3sc(C(N)=O)cc23)cc1 | inactive | 
33 | Clc1ccc2c(c1)C1=NCCN1c1c(-c3noc(C4CC4)n3)ncn1-2 | inactive | 
34 | CC(=O)O[C@@H]1C[C@]2(C)[C@@]3(CCC4[C@@]5(C)CC[C@H](O[C@@H]6O[C@H](C(=O)O)[C@@H](O)[C@H](O[C@@H]7O[C@H](CO)[C@H](O)[C@H](O)[C@H]7O[C@@H]7O[C@@H](C)[C@H](O)[C@@H](O)[C@H]7O[C@@H]7OC[C@](O)(CO)[C@H]7O)[C@H]6O[C@@H]6O[C@H](CO)[C@H](O)[C@H](O)[C@H]6O)C(C)(C)C5CC[C@]42C)O[C@@H](O)[C@]12C3CC(C)(C)[C@@H](OC(=O)/C=C/c1ccc(O)c(O)c1)[C@@H]2OC(=O)/C=C/c1ccccc1 (stereo not given in full) |  | inactive [at 9.29 µM]
35 | C=CC(C)(C)O[C@@H]1O[C@H](CO[C@@H]2OC[C@](O)(CO)[C@H]2O)[C@@H](O)[C@H](O)[C@H]1O | inactive | 
36 | COc1ccc(C)c2sc(NC(=O)c3ccncc3)nc12 | inactive | 
37 | CNC(=O)c1ccc2cc([C@@]3(O)CCn4cncc43)ccc2c1 | inactive | 
38 | COc1ncc(-c2ccc3c(Nc4cc(Oc5cc(F)cc(F)c5)cc(C(=O)O)c4)c(S(=O)(=O)NC4CC4)cnc3c2)c(OC)n1 | inactive | 
39 | CC(C)C(C(=O)N1CCCC1C(=O)O)N(C)C(=O)C(O)Cc1ccccc1 (stereo not given) (H-[PhLac]-[NMeV]-Pro-OH; configuration not given here) | inactive | 
40 | CC[C@H]1OC(=O)[C@H](C)[C@@H](O[C@H]2C[C@@](C)(OC)[C@@H](O)[C@H](C)O2)[C@H](C)[C@@H](O[C@@H]2O[C@H](C)C[C@H](N(C)C)[C@H]2O)[C@@](C)(O)C[C@@H](C)[C@@H]2N[C@@H](COCCOC)OC([C@H]2C)[C@]1(C)O | inactive | 
